Measured values reported in PubChem BioAssay (NCATS).
Records with an inconclusive call do not appear. Calls of active or inactive are those of the source. Unless noted, calls come from the whole dose curve; as a rule, active = well fitted inhibition curve with a large enough effect; inconclusive = small, poorly fitted or top-dose-only effect; inactive = flat fitted curve, though single readings scatter.

Columns and labels:
[1] = qHTS drug screen for cell cycle checkpoint inhibitors in PARPi-resistant BRCA-mutant ovarian cancer cell lines. (AID 1963452; calls by dose curve); conditions: PEO1/OlaR viability, CellTiter-Glo luminescence, 96 h, stronger effect = lower value
Procedure, shortened: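 PEO1, PEO4 and PEO1/OlaR ovarian cancer cells, 600 per well, exposed 96 h at 37C to a dilution series. Viability read by CellTiter-Glo luminescence, normalized to DMSO and empty wells; activity summarized as Z-AUC.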

[2] = qHTS profiling for inhibitors of Plasmodium falciparum proliferation (AID 504749); note: potency is the fitted concentration of half-maximal effect;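 for activity, negative = inhibition: 0% = DMSO vehicle and full inhibition = artemisinin control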; for all read-outs here: nearly all actives have a fitted effect of over 60% in size; conditions: P. falciparum in erythrocytes, SYBR Green DNA, 72 h; for activity, negative = inhibition: at 28.7 µM (top of the series)
Procedure, shortened: (§1)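 SYBR Green fluorescence (ex 485 nm, em 535 nm) reports parasite DNA after 72 h compound exposure of infected red cells at 0.3% parasitemia, 2.5% hematocrit; signal normalized to 0.29 uM artemisinin and vehicle wells.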

3D7 = assay: as above; conditions: P. falciparum in erythrocytes, SYBR Green DNA, 72 h; series mostly up to 28.7 µM
Procedure, shortened: as §1

7G8 = assay: as above; conditions: P. falciparum in erythrocytes, SYBR Green DNA, 72 h; series mostly up to 28.7 µM
Procedure, shortened: as §1

AA1029 = assay: as above; conditions: P. falciparum in erythrocytes, SYBR Green DNA, 72 h; series mostly up to 28.7 µM
Procedure, shortened: as §1

AS120 = assay: as above; conditions: P. falciparum in erythrocytes, SYBR Green DNA, 72 h; series mostly up to 28.7 µM
Procedure, shortened: as §1

ATS189 = assay: as above; conditions: P. falciparum in erythrocytes, SYBR Green DNA, 72 h; series mostly up to 28.7 µM
Procedure, shortened: as §1

ATS95 = assay: as above; conditions: P. falciparum in erythrocytes, SYBR Green DNA, 72 h; series mostly up to 28.7 µM
Procedure, shortened: as §1

C2A = assay: as above; conditions: P. falciparum in erythrocytes, SYBR Green DNA, 72 h; series mostly up to 28.7 µM
Procedure, shortened: as §1

CP185 = assay: as above; conditions: P. falciparum in erythrocytes, SYBR Green DNA, 72 h; series mostly up to 28.7 µM
Procedure, shortened: as §1

CP191 = assay: as above; conditions: P. falciparum in erythrocytes, SYBR Green DNA, 72 h; series mostly up to 28.7 µM
Procedure, shortened: as §1

CP192 = assay: as above; conditions: P. falciparum in erythrocytes, SYBR Green DNA, 72 h; series mostly up to 28.7 µM
Procedure, shortened: as §1

CP194 = assay: as above; conditions: P. falciparum in erythrocytes, SYBR Green DNA, 72 h; series mostly up to 28.7 µM
Procedure, shortened: as §1

CP201 = assay: as above; conditions: P. falciparum in erythrocytes, SYBR Green DNA, 72 h; series mostly up to 28.7 µM
Procedure, shortened: as §1

CP211 = assay: as above; conditions: P. falciparum in erythrocytes, SYBR Green DNA, 72 h; series mostly up to 28.7 µM
Procedure, shortened: as §1

CP215 = assay: as above; conditions: P. falciparum in erythrocytes, SYBR Green DNA, 72 h; series mostly up to 28.7 µM
Procedure, shortened: as §1

CP217 = assay: as above; conditions: P. falciparum in erythrocytes, SYBR Green DNA, 72 h; series mostly up to 28.7 µM
Procedure, shortened: as §1

CP237 = assay: as above; conditions: P. falciparum in erythrocytes, SYBR Green DNA, 72 h; series mostly up to 28.7 µM
Procedure, shortened: as §1

CP238 = assay: as above; conditions: P. falciparum in erythrocytes, SYBR Green DNA, 72 h; series mostly up to 28.7 µM
Procedure, shortened: as §1

CP203 = assay: as above; conditions: P. falciparum in erythrocytes, SYBR Green DNA, 72 h; series mostly up to 28.7 µM
Procedure, shortened: as §1

[3] = measured here: PEO1 parental Z-AUC

COc1cc(CNC(=O)CCCC/C=C/C(C)C)ccc1O
inactive: Z-AUC [1] 1.64 | activity, negative = inhibition ([2]; parasite line A) -2.8% | activity, negative = inhibition ([2]; parasite line B) 8.8% | Potency (3D7) | Potency (7G8) | Potency (AA1029) | Potency (AS120) | Potency (ATS189) | Potency (ATS95) | Potency (C2A) | Potency (CP185) | Potency (CP191) | Potency (CP192) | Potency (CP194) | Potency (CP201) | Potency (CP211) | Potency (CP215) | Potency (CP217) | Potency (CP237) | Potency (CP238)
1.45: Z-AUC [1, 3]
1.46: Z-AUC ([1]; measured here: PEO4 Z-AUC)

[O-][n+]1ccccc1SSc1cccc[n+]1[O-]
active: Potency ([2]; parasite line A) 891 nM | Potency ([2]; parasite line B) 891 nM | Potency (3D7) 891 nM | Potency (7G8) 891 nM | Potency (AA1029) 891 nM | Potency (AS120) 891 nM | Potency (ATS189) 1120 nM | Potency (ATS95) 891 nM | Potency (C2A) 891 nM | Potency (CP185) 1120 nM | Potency (CP191) 1260 nM | Potency (CP192) 1350 nM | Potency (CP194) 1070 nM | Potency (CP201) 1900 nM | Potency (CP203) 1350 nM | Potency (CP211) 1070 nM | Potency (CP215) 1350 nM | Potency (CP217) 1260 nM | Potency (CP237) 891 nM | Potency (CP238) 1120 nM

O=C(Nc1ccc2c(c1)CCN(Cc1ncn[nH]1)C2)c1ccccc1-c1ccc(C(F)(F)F)cc1
0.47: Z-AUC ([1]; measured here: PEO4 Z-AUC)
-0.291: Z-AUC [1, 3]
inactive: Z-AUC [1] -0.0591

CC(C(=O)O)c1ccc2c(c1)[nH]c1ccc(Cl)cc12 (stereo not drawn)
inactive: activity, negative = inhibition ([2]; parasite line A) 3.75% | activity, negative = inhibition ([2]; parasite line B) 2.58% | Potency (3D7) | Potency (7G8) | Potency (AA1029) | Potency (AS120) | Potency (ATS189) | Potency (ATS95) | Potency (C2A) | Potency (CP185) | Potency (CP191) | Potency (CP192) | Potency (CP194) | Potency (CP201) | Potency (CP203) | Potency (CP211) | Potency (CP215) | Potency (CP217) | Potency (CP237) | Potency (CP238)

C#C[C@]1(O)CC[C@H]2[C@@H]3CCc4cc(O)ccc4[C@H]3CC[C@@]21C
0.139: Z-AUC [1, 3]
0.344: Z-AUC ([1]; measured here: PEO4 Z-AUC)
inactive: Z-AUC [1] -0.519 | activity, negative = inhibition ([2]; parasite line A) 17.5% | activity, negative = inhibition ([2]; parasite line B) 5.92% | Potency (3D7) | Potency (7G8) | Potency (AA1029) | Potency (AS120) | Potency (ATS189) | Potency (ATS95) | Potency (C2A) | Potency (CP185) | Potency (CP191) | Potency (CP192) | Potency (CP194) | Potency (CP201) | Potency (CP211) | Potency (CP215) | Potency (CP217) | Potency (CP237) | Potency (CP238)

O=C(O)[C@H](CC(=O)N1C[C@H]2CCCC[C@H]2C1)Cc1ccccc1
-0.83: Z-AUC ([1]; measured here: PEO4 Z-AUC)
-0.735: Z-AUC [1, 3]
inactive: Z-AUC [1] -0.763 | activity, negative = inhibition ([2]; parasite line A) 9.74% | activity, negative = inhibition ([2]; parasite line B) 2.21% | Potency (3D7) | Potency (7G8) | Potency (AA1029) | Potency (AS120) | Potency (ATS189) | Potency (ATS95) | Potency (C2A) | Potency (CP185) | Potency (CP191) | Potency (CP192) | Potency (CP194) | Potency (CP201) | Potency (CP203) | Potency (CP211) | Potency (CP215) | Potency (CP217) | Potency (CP237) | Potency (CP238)

CN[C@H](CC(C)C)C(=O)N[C@H]1C(=O)N[C@@H](CC(N)=O)C(=O)N[C@H]2C(=O)N[C@H]3C(=O)N[C@H](C(=O)N[C@H](C(=O)O)c4cc(O)cc(O)c4-c4cc3ccc4O)[C@H](O)c3ccc(c(Cl)c3)Oc3cc2cc(c3O[C@@H]2O[C@H](CO)[C@@H](O)[C@H](O)[C@H]2O[C@H]2C[C@](C)(N)[C@H](O)[C@H](C)O2)Oc2ccc(cc2Cl)[C@H]1O
-1.21: Z-AUC ([1]; measured here: PEO4 Z-AUC)
-0.325: Z-AUC [1, 3]
inactive: Z-AUC [1] -0.534

CCNC(=O)[C@H]1O[C@@H](n2cnc3c(N)nc(NCCc4ccc(CCC(=O)O)cc4)nc32)[C@H](O)[C@@H]1O
0.917: Z-AUC [1, 3]
inactive: Z-AUC [1] 1.44
1.15: Z-AUC ([1]; measured here: PEO4 Z-AUC)

CN1CCN(c2cc3c(nn2)Oc2ccccc2N3C)CC1
inactive: activity, negative = inhibition ([2]; parasite line A) 11.3% | activity, negative = inhibition ([2]; parasite line B) 1.64% | Potency (3D7) | Potency (7G8) | Potency (AA1029) | Potency (AS120) | Potency (ATS189) | Potency (ATS95) | Potency (C2A) | Potency (CP185) | Potency (CP191) | Potency (CP192) | Potency (CP194) | Potency (CP201) | Potency (CP203) | Potency (CP211) | Potency (CP215) | Potency (CP217) | Potency (CP237) | Potency (CP238)

O=C1NC(=O)/C(=C/c2ccc3nccnc3c2)S1
0.611: Z-AUC ([1]; measured here: PEO4 Z-AUC)
0.559: Z-AUC [1, 3]
inactive: Z-AUC [1] 1.93

COc1cc(SC)ccc1C(=O)N1CCC(Cc2ccccc2)CC1
inactive: Z-AUC [1] 0.323
1.59: Z-AUC ([1]; measured here: PEO4 Z-AUC)
1.42: Z-AUC [1, 3]

CC1(C)[C@@H](O)CC[C@]2(C)[C@H]3C(=O)C=C4[C@@H]5C[C@@](C)(C(=O)O)CC[C@]5(C)CC[C@@]4(C)[C@]3(C)CC[C@@H]12
0.997: Z-AUC ([1]; measured here: PEO4 Z-AUC)
inactive: Z-AUC [1] 0.796 | activity, negative = inhibition ([2]; parasite line A) -3.83% | activity, negative = inhibition ([2]; parasite line B) -0.325% | Potency (3D7) | Potency (7G8) | Potency (AA1029) | Potency (AS120) | Potency (ATS189) | Potency (ATS95) | Potency (C2A) | Potency (CP185) | Potency (CP191) | Potency (CP192) | Potency (CP194) | Potency (CP201) | Potency (CP211) | Potency (CP215) | Potency (CP217) | Potency (CP237) | Potency (CP238)
1.38: Z-AUC [1, 3]

O=C(/C=C/c1ccc(O)cc1)c1ccc(O)cc1O
0.213: Z-AUC ([1]; measured here: PEO4 Z-AUC)
inactive: Z-AUC [1] 0.396
0.804: Z-AUC [1, 3]

CCOC(=O)N1CCN(/[N+]([O-])=N/Oc2ccc([N+](=O)[O-])cc2[N+](=O)[O-])CC1
1.72: Z-AUC [1, 3]
1.39: Z-AUC ([1]; measured here: PEO4 Z-AUC)
inactive: Z-AUC [1] 1.46

CCN1/C(=C/C(C)=O)Sc2ccc(OC)cc21
0.802: Z-AUC ([1]; measured here: PEO4 Z-AUC)
0.672: Z-AUC [1, 3]
inactive: Z-AUC [1] 0.945

Oc1cc(O)cc(/C=C/c2ccc(O)c(O)c2)c1
inactive: Z-AUC [1] 1.52
0.317: Z-AUC ([1]; measured here: PEO4 Z-AUC)
0.906: Z-AUC [1, 3]

C[N+]1(C)C2CC(OC(=O)[C@H](CO)c3ccccc3)CC1C1OC12 (stereo partly drawn)
1.91: Z-AUC [1, 3]
2.01: Z-AUC ([1]; measured here: PEO4 Z-AUC)
inactive: Z-AUC [1] 1.57

N.N.O=C(O)C1(C(=O)O)CCC1.[Pt]
0.632: Z-AUC [1, 3]
0.869: Z-AUC ([1]; measured here: PEO4 Z-AUC)
inactive: Z-AUC [1] 1.36

CC[C@H]1OC(=O)[C@H](C)[C@@H](O[C@H]2C[C@@](C)(OC)[C@@H](O)[C@H](C)O2)[C@H](C)[C@@H](O[C@@H]2O[C@H](C)C[C@H](N(C)C)[C@H]2O)[C@](C)(O)C[C@@H](C)C(=O)[C@H](C)[C@@H](O)[C@]1(C)O
1.27: Z-AUC ([1]; measured here: PEO4 Z-AUC)
inactive: Z-AUC [1] 1.12
0.909: Z-AUC [1, 3]

COc1ccc(/C=C/C(=O)Nc2ccccc2C(=O)O)cc1OC
1.51: Z-AUC [1, 3]
inactive: Z-AUC [1] 1.02 | activity, negative = inhibition ([2]; parasite line A) 3.65% | activity, negative = inhibition ([2]; parasite line B) -0.207% | Potency (3D7) | Potency (AA1029) | Potency (AS120) | Potency (ATS189) | Potency (ATS95) | Potency (C2A) | Potency (CP185) | Potency (CP191) | Potency (CP192) | Potency (CP194) | Potency (CP201) | Potency (CP211) | Potency (CP215) | Potency (CP217) | Potency (CP237) | Potency (CP238)
0.971: Z-AUC ([1]; measured here: PEO4 Z-AUC)

COc1cc(/C=C/C(=O)CC(=O)/C=C/c2ccc(O)c(OC)c2)ccc1O
-0.434: Z-AUC ([1]; measured here: PEO4 Z-AUC)
active: Potency (3D7) 10000 nM | Potency (7G8) 11200 nM | Potency (C2A) 10000 nM | Potency (CP215) 16900 nM
-0.396: Z-AUC [1, 3]
inactive: Z-AUC [1] -0.374
